Z-score data for 69 sequences are collected here from PubChem BioAssay AID1508600 (Functional Genomics Laboratory (NCATS/FGL), 2020).

Among all 53,000 sequences or so, about 3,700 (7%) were called active. Many of the other results were omitted from the sample, so actives are more common in it than they were. Unmarked numbers belong to inactive results.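 Rule for the calls: active = gene knockdowns whose robust z-score for IL-1 alpha signal is at least 2 or at most -2, so actives lie on both sides; inactive = the rest.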

This assay can be described thus: Components of the Cytosolic LPS Sensing Pathway: Gene Identification via Genome-wide siRNA Screen.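 Note: robust z of the log signal after scaling to non-targeting control siRNA wells of the plate.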 To be noted: RAW264.7 macrophages, IL-1a HTRF, actives lie on both sides, screened at 100 nM (by protocol), cells primed 5 h with Pam3CSK4 first. An outline of the steps: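 Read-out: IL-1a HTRF on supernatant, divided by plate negative-control median ×100, log-transformed and converted to robust z-score. Cells were RAW264.7 given 100 nM siRNA, Pam3CSK4-primed 5 hours, then LipidA-transfected 24 hour.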
For orientation: Time-resolved FRET reads energy transfer from a long-lived donor to a nearby acceptor.
Take GGUAACUGAUUGCUUAGAUTT against Smndc1: the z-score was 0.836.

As for CCUUUGAAUCCCAGGUUCATT against Lmo1, the z-score is 3.05 (active).

Take GGAUUCACCUGUUAUCUUUTT against Tapbpl: the z-score was 0.303.

Consider GGCUCAAAGACUGAAUCCCTT against Recql4, for which the z-score is 0.309.

Consider GGGUACAAGCUUAUCAAUATT against Trpm6, for which the z-score was 4.91 (active).

On to GGGUCAGAACACGUACGAGTT against Gnaz, for which the z-score is 1.06.

For the sequence GGCCGCCCUAAAAAGAAGCTT against Olfr95, the z-score was 1.29.

Take GCUCAACUUCUGAAUUAUATT against Enpep: the z-score is 2.64 (active).

Turning to CGGACUCACAGAGCUAAGATT against Tnp2, the z-score was 1.56.

As for GGUAUACCACUAUUCUCACTT against Olfr649, the z-score is 0.705.

On to GCUGAUGGUAAAUUCACAGTT against Serpinb3c, for which the z-score was -1.01.

As for GGUAAUGGGAGCUAGUUUATT against 6330549D23Rik, the z-score was -0.259.

On to GGGUUGAAUAUGUAGCUUGTT against Dsg1a, for which the z-score was 0.697.

On to “GCUGGAGACGUAUUUGUCCTT against Olfr294”, for which the z-score was 2.17 (active).

In the case of GCUACAAGUGUUGCCUGAATT against Slit1, the z-score is 1.21.

Turning to GCUCACAUGUUUUAGGUGATT against Poc5, the z-score is 0.756.

In the case of GGUCUAAGUCUGAAUGGCCTT against Agrp, the z-score is 0.539.

For the sequence GCUCAAAUGUUCUAAAAGCTT against Acmsd, the z-score was -0.332.

In the case of GGUUGCUAUUAUUAUUGGATT against Fnbp4, the z-score is 0.678.

Turning to GCUCAGAUAAUGGCCUACATT against Smarca4, the z-score is 2.28 (active).

For GGCACAAGAAAUUUGAUGATT against Gpc6, the z-score is -1.91.

With GGCUGUGACUUUUGAUCUATT against Prelid3b, the z-score was 0.46.

With GGACAACAUAUUCUGAUAATT against Stmnd1, the z-score is 1.68.

Regarding GCAGUUGAAUAUCAGACUGTT against Obox5, the z-score is -0.973.

Regarding CCCUUUGUGUGGAUUAUAUTT against Sp9, the z-score was 2.91 (active).

Take GGAAUGCUACAACUCAAAATT against Ptk2: the z-score was -0.861.

GGUGAGCAAGAACAAAAAGTT against Chil6: the z-score is -0.71.

Take CGUAUUCCAUGGUUUCCUATT against Whrn: the z-score was 0.111.

On to GGACUCAAACGACACAUGCTT against Eci2, for which the z-score is 2.42 (active).

As to GGCUGUUACAUUCUAUAUUTT against Kif5c, the z-score is -0.13.

For the sequence GGUGGAGUUAACGAGAAACTT against Ccn1, the z-score is 0.69.

Take GGGUCACCCAUUAUUUUAUTT against Phyhip: the z-score is -0.899.

Consider CCUAAGAACCCUGAUCCUATT against A030005L19Rik, for which the z-score was 1.08.

For the sequence GGAGGAAAAGAGACAGCUCTT against Kank2, the z-score is -2.41 (active).

GGCACAAUUUCUUUGAAUCTT against Ophn1: the z-score was 0.885.

As to GGGAAAUGGAAAGCAUUCUTT against Olfr374, the z-score was 1.41.

On to GGCUCAGAUUGAUAGGAUATT against Gmfg, for which the z-score was 0.103.

As to GCUGUAAGCUACCGUCUGUTT against Panx2, the z-score was 1.54.

Take GGAUACCAAGAUUCCAAAUTT against Pik3r4: the z-score was 2.19 (active).

With GGAGAGCUCCUAUAAUCCUTT against Plau, the z-score is 0.267.

For the sequence GCAACUUGUCAGAUGUUUCTT against Trpm7, the z-score was 3.35 (active).

As for GGAGGAAAACAAACCACAGTT against Tpbpa, the z-score is 0.0817.

As to CGCAACAGCUAGGAUUUUUTT against Me1, the z-score was 0.193.

For “CGAUUUCCUUGGCACCAAUTT against Arhgap1”, the z-score is -0.675.

For GGCACCAUCUACGACUAUGTT against Gpx5, the z-score was -0.649.

Regarding UACUUGUAGCCAUGGCUCUTT against Olfr685, the z-score was 0.334.

As for GGACAAGUGUCAGAUAUCATT against Asah2, the z-score is -2.02 (active).

Turning to GGAAAAAGCAAAUUGAGGATT against Uchl1, the z-score is -1.48.

As for GGCAAUUUGUGGAUUAUUGTT against Olfr1105, the z-score is -0.458.

For GGUAAAAGCUACCAUUCAGTT against Ap2a2, the z-score is -0.947.

As for GGUUGGAGUUAUAGAUUUUTT against Rufy3, the z-score was 1.42.

Take GGUGUAGCUGGAAUUGGCATT against Nlrp4b: the z-score is -0.0207.

GGGAUAGUGUUCCUUAUCUTT against Neu1: the z-score was -2.6 (active).

As to GCUGGUUGUAGUAAAACAGTT against Resf1, the z-score was -1.29.

On to GGAGCUUCUUGACCUCGUGTT against Frmd4a, for which the z-score was 0.184.

On to GGAAAAGAUAACUCAGACATT against Hrg, for which the z-score is 0.727.

Turning to GGAAAAGUACACAAAGACCTT against Nkx2-1, the z-score is 2.16 (active).

Turning to GGAUGGAGAUUAUGAAGAGTT against Pcsk9, the z-score is -0.248.

Consider GGCUAGCAUUAGCCACAGATT against Enpp3, for which the z-score is -2.33 (active).

Regarding “GGUGUUGAAAUAAUUUCUCTT against Phospho2”, the z-score is -0.285.

Regarding CCCUUAAGUCUUUUUCCUATT against Celf2, the z-score is -1.09.

Regarding GGCAUUAAUAUGUCUGACUTT against Tada1, the z-score was -0.0627.

For the sequence GGGAAAAGAUCGACAAAGATT against Plk2, the z-score is -0.217.

Consider GCUGCUUUCUUUGGAGGACTT against Olfr484, for which the z-score was 2.27 (active).

Consider GCUCCAAUAGCGUAUAUUATT against Pigt, for which the z-score is -0.75.

For the sequence GGUACUGGAAGAGGAGGUATT against Ppil3, the z-score was -0.507.

In the case of GUUUGUGCUGUUAGGUUUUTT against Olfr1347, the z-score was 2.46 (active).

Consider GCAUAUGAUGGUCCUUACCTT against Cox6b1, for which the z-score is 0.019.

Regarding GGCUCUCAACUAAAGCAGCTT against Snu13, the z-score is -1.18.
